Activity calls are given as the source filed them. The calls were made as follows: active = hit-call score of the fitted dose curve at least 0.9, where 1 is the maximum; inactive = score below 0.9.

The values below come from PubChem BioAssay (EPA / NIEHS).

The test can be described thus: ATG_PPRE_CIS: Attagene CIS-FACTORIAL HepG2 Assay for human Peroxisome Proliferator-activated Response Element (PPRE) (AID 2282958). The conditions noted are these: HepG2 PPRE cis-element reporter, Attagene transcription factor profiling; actives raise or lower the signal. As to the method: ATG_CIS is a cell-based, multiplexed-readout assay that uses HepG2, a human liver cell line, with measurements taken at 24 hours after chemical dosing in a 24-well plate.ATG_PPRE_CIS is one of 52 assay component(s) measured or calculated from the ATG_CIS assay. It is designed to make measurements of mRNA induction, a form of inducible reporter, as detected with fluorescence intensity signals by Reverse transcription polymerase chain reaction (RT-PCR) and Capillary electrophoresis technology.Data from the assay component ATG_PPRE_CIS was analyzed into 1 assay endpoint. This assay endpoint, ATG_PPRE_CIS, was analyzed with bidirectional fitting relative to DMSO as the negative control and baseline of activity. Using a type of inducible reporter, measures of mRNA for gain or loss-of-signal activity can be used to understand the reporter gene at the transcription factor-level as they relate to the gene PPARA and PPARD and PPARG. Furthermore, this assay endpoint can be referred to as a primary readout, because this assay has produced multiple assay endpoints where this one serves a reporter gene function. To generalize the intended target to other relatable targets, this assay endpoint is annotated to the nuclear receptor intended target family, where the subfamily is non-steroidal.
Human liver HepG2 cells are transiently transfected with multiple reporter transcription units (MRTUs) in 6-well plates using FuGene 6 reagent (Roche; 3 ml FuGene/1 mg DNA). The MRTU constructs are regulated by a cis-regulating element (promoter). […] A major difference between the CIS and TRANS system is that in CIS activities of endogenous TFs are measured, whereas the TRANS assay evaluates changes in activities of exogenous, chimeric NR-Gal4 proteins. […] At the end of 24 hour incubation, total RNA was isolated using TriZol reagent (Invitrogen). The isolated RNA is then reverse-transcribed using oligo(dT) primer and Mo-MLV reverse transcriptase (Invitrogen) with DNAse I (Ambion) treatment for 30 min. The one-tenth of the produced cDNA was amplified by PCR using Taq DNA polymerase (Invitrogen) and two reporter sequence-specific primers. The PCR products were fluorescently labeled by primer extension with 6-arboxyfluorescein (6-FAM) 5'-labeled reporter sequence-specific primer (2 min at 95 C, 20 s at 68 C and 10 min at 72 C) and these products were digested with 5U of HpaI (New England Biolabs) for 2h at 37 C. The fragments were purified using Qiaquick PCR columns (Qiagen), analyzed on an ABI 3130xL genetic analyzer (Applied Biosystems) with peak positions identified by using a set of X-rhodamine (ROX)-labeled MapMarker1000 molecular weight standards (BioVentures). The raw capillary electrophoresis data was processed using Attagraph software (Attagene).
Consider `Nc1nnc(-c2ccc([N+](=O)[O-])o2)o1`, for which the result was inactive.

Consider `CCCc1c(OCCCCc2nn[nH]n2)ccc(C(C)=O)c1O`, for which the AC50 (usually the midpoint of the concentration-response curve, whichever way the signal moves) was 2.26 µM (active).

As to `CC(=O)c1nccs1`, the outcome was inactive.

Consider `CCCCCCCCCCCCCCCCCC[N+](C)(C)C`, for which the AC50 was 6.2 µM (active).

Turning to `O=C(Oc1ccccc1)c1ccccc1`, the outcome was inactive.

For the compound `CC(C)CC(=O)O`, the compound was called inactive.

As for `O=C(CC(C(=O)OC1CCCCC1)S(=O)(=O)O)OC1CCCCC1` (stereo not given), the call was inactive.

In the case of `Oc1ccc(Cl)cc1C1CCCC1`, the compound was classed as inactive.

`CC1(C)S[C@@H]2[C@H](NC(=O)[C@H](N)c3ccccc3)C(=O)N2[C@H]1C(=O)O`: the result was inactive.

On to `O=C(C1CCCCC1)N1CC(=O)N2CCc3ccccc3C2C1` (stereo not given), for which the call was inactive.

As for `CCOC(=O)c1ccccc1`, the call was inactive.

As for `CC(C)(Oc1ccc(Cl)cc1)C(=O)O`, the call was inactive.

Take `Cc1cc(C)c(S(=O)(=O)O)cc1N=Nc1cc(S(=O)(=O)O)c2ccccc2c1O`: the outcome was inactive.

Consider `COC(OC)C(C)c1ccccc1` (stereo not given), for which the result was inactive.

`OCCN(CCO)c1cccc(Cl)c1`: the compound was classed as inactive.

As for `C[Si](C)(C)O[Si](C)(C)O[Si](C)(C)C`, the compound was classed as inactive.

With `COc1ccccc1OCC(O)CO` (stereo not given), the result was inactive.

On to `CC1=C(CC(=O)O)c2cc(F)ccc2/C1=C\c1ccc(S(C)=O)cc1` (stereo not given), for which the compound was called inactive.

`CCOc1ccc2c(c1)C(C)CC(C)(C)N2` (stereo not given): the compound was classed as inactive.

For `Sc1nc2ccccc2s1`, the AC50 is 35.7 µM (active).

Consider `Oc1ccc(Oc2ccccc2)cc1`, for which the half-maximal activity concentration (AC50) was 48 µM (active).

`CCCCCC[C@@H](O)C/C=C\CCCCCCCC(=O)O`: the AC50 is 45.7 µM (active).

As to `O=[N+]([O-])c1ccc2nc[nH]c2c1`, the call was inactive.

Turning to `C=C1CC[C@H]2C[C@@H]1C2(C)C`, the result was inactive.

On to `CCCCNC(N)=O`, for which the compound was called inactive.

Turning to `O=S(=O)(O)c1cccc2ccccc12`, the outcome was inactive.

With `CCO[Si](CCCN)(OCC)OCC`, the result was inactive.

Turning to `CC(C)n1c(/C=C/[C@@H](O)C[C@@H](O)CC(=O)O)c(-c2ccc(F)cc2)c2ccccc21`, the AC50 is 36.3 µM (active).

For `OCCOCCOCCOCCOCCO`, the compound was classed as inactive.

`O=C(OCc1ccccc1)c1ccccc1`: the compound was called inactive.

Turning to `COc1ccc2ccccc2c1`, the compound was called inactive.

With `NC(=O)c1ccc([N+](=O)[O-])cc1Cl`, the result was inactive.

In the case of `NC(N)=Nc1nc(CSCCC(N)=NS(N)(=O)=O)cs1`, the compound was classed as inactive.

As to `COC(=O)c1ccccc1`, the call was inactive.

Regarding `C=C(C)C(=O)OCCCCCC`, the result was inactive.

With `CN(C)Cc1cc(C(C)(C)C)c(O)c(C(C)(C)C)c1`, the call was inactive.

For `OCCc1ccccn1`, the compound was classed as inactive.

For `O=C(O)c1cc(Cl)cc(Cl)c1O`, the compound was called inactive.

With `CNC(=C[N+](=O)[O-])NCCSCc1csc(CN(C)C)n1`, the compound was called inactive.

For the compound `c1cc(N(CC2CO2)CC2CO2)ccc1Cc1ccc(N(CC2CO2)CC2CO2)cc1` (stereo not given), the call was inactive.
